Reference: the supplement of paper PMC4840960
± gives the standard deviation of the averaged measurements.

Tested on: E18 rat cortical neuron-glia co-culture
Experiment: fiber score / MBP score (myelination specific beyond OL differentiation) (ratio); higher = more myelination-specific MBP alignment
Details: 5 µM; treatment time: 8 days (DIV5-DIV13)
Procedure, shortened: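 Fiber score divided by MBP score is the read-out; fiber score is continuous MBP fiber length per Olig2+ nucleus, and MBP score is thresholded MBP area × intensity per Olig2+ nucleus. Primary E18 rat cortical co-cultures were dissociated with papain and seeded at 20,000 cells/well on poly-d-lysine/laminin 96-well plates. Library compounds at 1 or 5 µM were given in myelination medium from DIV5 to DIV13, after which cells were fixed in 4 % paraformaldehyde, immunostained for MBP and Olig2 with DAPI, and imaged in four 10X fields per well in duplicate wells.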

Compound | fiber score / MBP score
CN(C)CCC(c1ccc(Cl)cc1)c1ccccn1 (stereo not given) [Chlorpheniramine] | 0.471 ± 0.094
OC(CCN1CCCCC1)(c1ccccc1)C1CCCCC1 (stereo not given) [Trihexyphenidyl] | 0.486
CNC(=N)NCCC[C@H](N)C(=O)O | 0.854
C#C[C@]1(O)CC[C@H]2[C@@H]3CCc4cc(O)ccc4[C@H]3CC[C@@]21C [Ethinyl Estradiol] | 0.958
O=C(NCCO[N+](=O)[O-])c1cccnc1 [Nicorandil] | 1.17
CN(C)CCOC(c1ccccc1)c1ccccc1 [Diphenhydramine] | 0.525
O=C1CN(/N=C/c2ccc([N+](=O)[O-])o2)C(=O)N1 [Nitrofurantoin] | 1.79
CN(C)CC/C=C1/c2ccccc2COc2ccc(CC(=O)O)cc21 [Olopatadine] | 0.936
CCCC1O[C@@H]2C[C@H]3[C@@H]4CCC5=CC(=O)C=C[C@]5(C)[C@H]4[C@@H](O)C[C@]3(C)[C@]2(C(=O)CO)O1 (stereo not given in full) [Budesonide] | 0.762
CN(C)CCN(Cc1ccccc1)c1ccccn1 [Tripelennamine] | 0.588
Nc1ccn([C@H]2CC[C@@H](CO)O2)c(=O)n1 [Zalcitabine] | 0.902
CC(C)c1nc(CN(C)C(=O)N[C@H](C(=O)N[C@@H](Cc2ccccc2)C[C@H](O)[C@H](Cc2ccccc2)NC(=O)OCc2cncs2)C(C)C)cs1 [Ritonavir] | 0.623
C[C@@](Cc1ccc(O)c(O)c1)(NN)C(=O)O [Carbidopa] | 0.776
CCc1c(C)[nH]c2c1C(=O)C(CN1CCOCC1)CC2 (stereo not given) [Molindone] | 0.498
CC(C)NCC(O)COc1ccc(CC(N)=O)cc1 (stereo not given) [Atenolol] | 1.04
CC(CN1c2ccccc2Sc2ccccc21)N(C)C (stereo not given) [Promethazine] | 0.931
O=C1C(CC[S+]([O-])c2ccccc2)C(=O)N(c2ccccc2)N1c1ccccc1 (stereo not given) [Sulfinpyrazone] | 0.857
C[C@]12CC[C@@H]3c4ccc(O)cc4CC[C@H]3[C@@H]1CC[C@@H]2O [Estradiol] | 0.62
CC(C)(S)[C@@H](N)C(=O)O [Penicillamine] | 0.926
C=CC1=C(C(=O)O)N2C(=O)[C@@H](NC(=O)/C(=N\O)c3csc(N)n3)[C@H]2SC1 [Cefdinir] | 0.824
CC1(C)O[C@@H]2C[C@H]3[C@@H]4C[C@H](F)C5=CC(=O)C=C[C@]5(C)[C@@]4(F)[C@@H](O)C[C@]3(C)[C@]2(C(=O)CO)O1 [Fluocinolone Acetonide] | 0.825
CC(C)(C)NCC(O)c1ccc(O)c(CO)c1 (stereo not given) [Albuterol] | 0.789
CC[C@H](C)C(=O)O[C@H]1C[C@@H](C)C=C2C=C[C@H](C)[C@H](CC[C@@H]3C[C@@H](O)CC(=O)O3)[C@H]21 [Lovastatin] | 6.02
Nc1c2c(nc3ccccc13)CCCC2 [Tacrine] | 0.566
CC(=O)Nc1ccc(CC(=O)O)cc1 [Actarit] | 0.778
NS(=O)(=O)c1cc2c(cc1C(F)(F)F)NC(Cc1ccccc1)NS2(=O)=O (stereo not given) [Bendroflumethiazide] | 0.559

Tested on: E18 rat cortical neuron-glia co-culture
Experiment: myelination (MBP fiber length per Olig2+ nucleus), % of 1 µM DAPT response (DMSO = 0) (% of DAPT); higher = more myelination, active = 50 or more
Details: 1 µM; treatment time: 8 days (DIV5-DIV13)
Procedure, shortened: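 Four 10X fields in each of duplicate wells were analysed after cultures were fixed in 4 % paraformaldehyde and immunostained for MBP and Olig2, with DAPI as the nuclear counterstain. The cultures were papain-dissociated primary E18 rat cortical co-cultures at 20,000 cells/well on poly-d-lysine/laminin 96-well plates, dosed with library compounds at 1 or 5 µM in myelination medium from DIV5 to DIV13. The myelination readout was continuous straight MBP fiber length per Olig2+ nucleus, with 0.1 % DMSO set to 0 and a 1 µM positive control set to 100.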

Compound | myelination
CC(C)NCC(O)COc1cccc2ccccc12 (stereo not given) [Propranolol] | 9.85 (inactive)
CC(=O)NC[C@H]1CN(c2ccc(N3CCOCC3)c(F)c2)C(=O)O1 [linezolid] | -7.33 (inactive)
O=C1Nc2ccccc2/C1=C1/Nc2ccccc2C1=O [Indirubin] | -4.48 (inactive)
C#C[C@]1(O)CC[C@H]2[C@@H]3CCC4=CC(=O)CC[C@@H]4[C@H]3CC[C@@]21C [Norethindrone] | -8.89 (inactive)
Brc1c(NC2=NCCN2)ccc2nccnc12 [Brimonidine] | -13.9 (inactive)
Cn1nnc2c(C(N)=O)ncn2c1=O [Temozolomide] | -29.3 (inactive)
Cc1ccc(-c2cc(C(F)(F)F)nn2-c2ccc(S(N)(=O)=O)cc2)cc1 [Celecoxib] | -5.22 (inactive)
C[C@@H]1C[C@H]2[C@@H]3CCC4=CC(=O)C=C[C@]4(C)[C@@]3(F)[C@@H](O)C[C@]2(C)[C@H]1C(=O)CO [Desoximetasone] | 7.66 (inactive)
CC(=O)OCC(=O)[C@@]1(O)CC[C@H]2[C@@H]3CCC4=CC(=O)CC[C@]4(C)[C@H]3C(=O)C[C@@]21C [Cortisone acetate] | -45.2 (inactive)
CCOC(=O)c1ccc(OC(=O)CCCCCNC(=N)N)cc1 [Gabexate] | -20.3 (inactive)
CN(C)[C@@H]1C(O)=C(C(N)=O)C(=O)[C@@]2(O)C(O)=C3C(=O)c4c(O)cccc4C[C@H]3C[C@@H]12 [Sancycline] | -12.5 (inactive)
CCN(CC)CCNC(=O)c1cc(Cl)c(N)cc1OC [Metoclopramide] | -6.65 (inactive)
COc1cc2nc(N(C)CCCNC(=O)C3CCCO3)nc(N)c2cc1OC (stereo not given) [Alfuzosin] | -57.9 (inactive)
CN(C)CCC(c1ccc(Cl)cc1)c1ccccn1 (stereo not given) [Chlorpheniramine] | -9.68 (inactive)
OC(CCN1CCCCC1)(c1ccccc1)C1CCCCC1 (stereo not given) [Trihexyphenidyl] | -12.2 (inactive)
CNC(=N)NCCC[C@H](N)C(=O)O | -37.1 (inactive)
C#C[C@]1(O)CC[C@H]2[C@@H]3CCc4cc(O)ccc4[C@H]3CC[C@@]21C [Ethinyl Estradiol] | -18.3 (inactive)
O=C(NCCO[N+](=O)[O-])c1cccnc1 [Nicorandil] | -8.12 (inactive)
CN(C)CCOC(c1ccccc1)c1ccccc1 [Diphenhydramine] | -12.1 (inactive)
O=C1CN(/N=C/c2ccc([N+](=O)[O-])o2)C(=O)N1 [Nitrofurantoin] | -1.03 (inactive)

Compound | myelination
CN(C)CC/C=C1/c2ccccc2COc2ccc(CC(=O)O)cc21 [Olopatadine] | -7.93 (inactive)
CCCC1O[C@@H]2C[C@H]3[C@@H]4CCC5=CC(=O)C=C[C@]5(C)[C@H]4[C@@H](O)C[C@]3(C)[C@]2(C(=O)CO)O1 (stereo not given in full) [Budesonide] | 3.65 (inactive)
CN(C)CCN(Cc1ccccc1)c1ccccn1 [Tripelennamine] | -35.6 (inactive)
Nc1ccn([C@H]2CC[C@@H](CO)O2)c(=O)n1 [Zalcitabine] | 3.9 (inactive)
CC(C)c1nc(CN(C)C(=O)N[C@H](C(=O)N[C@@H](Cc2ccccc2)C[C@H](O)[C@H](Cc2ccccc2)NC(=O)OCc2cncs2)C(C)C)cs1 [Ritonavir] | -20.5 (inactive)
C[C@@](Cc1ccc(O)c(O)c1)(NN)C(=O)O [Carbidopa] | -3.67 (inactive)
CCc1c(C)[nH]c2c1C(=O)C(CN1CCOCC1)CC2 (stereo not given) [Molindone] | -21 (inactive)
CC(C)NCC(O)COc1ccc(CC(N)=O)cc1 (stereo not given) [Atenolol] | 2.66 (inactive)
CC(CN1c2ccccc2Sc2ccccc21)N(C)C (stereo not given) [Promethazine] | -18.8 (inactive)
O=C1C(CC[S+]([O-])c2ccccc2)C(=O)N(c2ccccc2)N1c1ccccc1 (stereo not given) [Sulfinpyrazone] | -0.801 (inactive)
C[C@]12CC[C@@H]3c4ccc(O)cc4CC[C@H]3[C@@H]1CC[C@@H]2O [Estradiol] | -24.6 (inactive)
CC(C)(S)[C@@H](N)C(=O)O [Penicillamine] | -2.14 (inactive)
C=CC1=C(C(=O)O)N2C(=O)[C@@H](NC(=O)/C(=N\O)c3csc(N)n3)[C@H]2SC1 [Cefdinir] | 1.23 (inactive)
CC1(C)O[C@@H]2C[C@H]3[C@@H]4C[C@H](F)C5=CC(=O)C=C[C@]5(C)[C@@]4(F)[C@@H](O)C[C@]3(C)[C@]2(C(=O)CO)O1 [Fluocinolone Acetonide] | 22.3 (inactive)
CC(C)(C)NCC(O)c1ccc(O)c(CO)c1 (stereo not given) [Albuterol] | -29.6 (inactive)
CC[C@H](C)C(=O)O[C@H]1C[C@@H](C)C=C2C=C[C@H](C)[C@H](CC[C@@H]3C[C@@H](O)CC(=O)O3)[C@H]21 [Lovastatin] | -6.08 (inactive)
Nc1c2c(nc3ccccc13)CCCC2 [Tacrine] | -9.65 (inactive)
CC(=O)Nc1ccc(CC(=O)O)cc1 [Actarit] | -13.9 (inactive)
NS(=O)(=O)c1cc2c(cc1C(F)(F)F)NC(Cc1ccccc1)NS2(=O)=O (stereo not given) [Bendroflumethiazide] | -24.6 (inactive)
